Screening results: PubChem BioAssay, several laboratories
In the library only some 2.6% were active in any assay of this set; here they are far more common.
Exocytosis inh: LAMP-1 surface exposure blockers, TALL-104 cells – cell-based, flow cytometry, MLPCN library, primary screen; TALL-104 LAMP-1 surface exposure; cells stimulated with thapsigargin and PMA; inhibition, % at 10 µM; 360,000 tested, 0.66% active;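 active means inhibition above about 55%, limit read from the data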
NOD2-RIPK2 inh: NOD2-RIPK2 binding disruptors in cells, primary screen, fluorescence, CHO cells, BLA complementation. Receptor-interacting serine/threonine-protein kinase 2 (Homo sapiens), O43353. CCF4 ratio. inhibition, % at 4.98 µM. 360,000 tested, 0.38% active. AID 624267, 2012; in the data active means inhibition above about 21%;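 further: 0% = vehicle only and 100% = reference blocker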
ABHD5-PLIN5 inh: ABHD5-PLIN5 interaction inhibitors, primary screen, cell lysate, split luciferase complementation, luminescence. Perilipin-5 (Homo sapiens) + 1-acylglycerol-3-phosphate O-acyltransferase ABHD5 (Homo …. Split G. princeps luciferase complementation, 4 h. inhibition, % at 4 µM. 360,000 tested, 0.78% active;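 active means inhibition above the mean inhibition across every tested compound plus 3 SD, cut at about 22% in these data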;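 further: 0% = DMSO only wells and the 100% control is not disclosed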
Target sequence (Q00G26 whole entry, looked up): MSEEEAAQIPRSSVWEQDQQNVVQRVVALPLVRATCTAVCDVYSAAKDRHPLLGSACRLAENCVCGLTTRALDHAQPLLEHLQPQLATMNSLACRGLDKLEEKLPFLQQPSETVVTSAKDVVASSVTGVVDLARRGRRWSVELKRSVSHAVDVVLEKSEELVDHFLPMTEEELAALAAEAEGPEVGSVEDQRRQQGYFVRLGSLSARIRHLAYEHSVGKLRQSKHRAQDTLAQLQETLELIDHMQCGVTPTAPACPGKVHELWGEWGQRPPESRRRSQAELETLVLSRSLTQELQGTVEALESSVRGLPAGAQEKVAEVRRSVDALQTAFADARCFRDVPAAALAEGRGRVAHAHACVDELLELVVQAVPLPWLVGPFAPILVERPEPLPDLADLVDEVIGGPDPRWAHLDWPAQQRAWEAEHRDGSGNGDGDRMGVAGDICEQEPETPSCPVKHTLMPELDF
Target sequence (Q8WTS1 whole entry, looked up): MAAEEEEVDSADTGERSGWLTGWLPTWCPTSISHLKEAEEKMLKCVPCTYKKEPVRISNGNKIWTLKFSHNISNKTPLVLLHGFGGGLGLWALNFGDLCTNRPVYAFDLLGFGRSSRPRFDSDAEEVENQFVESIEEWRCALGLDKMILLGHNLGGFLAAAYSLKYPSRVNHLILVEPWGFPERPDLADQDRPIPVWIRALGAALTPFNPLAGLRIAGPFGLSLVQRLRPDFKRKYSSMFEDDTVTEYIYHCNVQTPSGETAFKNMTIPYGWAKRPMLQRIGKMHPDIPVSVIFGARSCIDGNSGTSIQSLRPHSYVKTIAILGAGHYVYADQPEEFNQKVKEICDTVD
TLR9-MyD88 inh: inhibitors of TLR9-MyD88 association in cells, primary screen, cell-based, CHO, BLA complementation, fluorescence | CCF4 FRET ratio | inhibition, % at 4.98 µM | 340,000 tested, 0.21% active;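 active means inhibition above the mean over all tested compounds plus 3 SD, cut at about 21% in these data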;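 further: 0% = DMSO only wells and 100% = clavulanate BLA inhibitor control wells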
PRMT1 FP inh: PRMT1 methyltransferase inhibitors, primary screen, biochemical, fluorescence polarization; Protein arginine N-methyltransferase 1 (Homo sapiens), Q99873; recombinant PRMT1, activity-based probe fluorescence polarization; inhibition, % at 2.79 µM; 370,000 tested, 1.3% active; AID 652257, 2013;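 active means inhibition above about 21% made by adding two undisclosed values, limit read from the data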
TLR4-MyD88 BLA: inhibitors of TLR4-MyD88 association in cells, primary screen, cell-based, HeLa CL3-4, BLA complementation, FRET ratio | Toll-like receptor 4 (Homo sapiens) + Myeloid differentiation primary response protein … | HeLa CL3-4 TLR4/MyD88 BLA complementation | inhibition, % at 8.4 µM | 200,000 tested, 0.18% active; in the data active means inhibition above about 25%;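 further: 0% = vehicle and 100% = reference inhibitor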
PRMT1 inh conf: PRMT1 methyltransferase inhibitors, confirmation, biochemical, fluorescence polarization, triplicate. recombinant His-PRMT1, activity-based probe fluorescence polarization. shares compounds with PRMT1 FP inh. 3,300 tested, 42% active. inhibition, % at 2.79 µM;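 active means mean inhibition across replicates above the hit cutoff derived for the earlier primary screen, cut at about 22% in these data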
Starred values were filed as active, the others as inactive.

How did Cc1cc(C)c(C2=NOC3c4ccccc4OCC23)c(C)c1 (stereo not given) do in these assays?
PRMT1 FP inh: -2

How did CCOC(=O)N(C)OC(=O)Nc1ccc(Cl)c(Cl)c1 do in these assays?
Exocytosis inh: 0; NOD2-RIPK2 inh: 2; ABHD5-PLIN5 inh: 17; TLR9-MyD88 inh: 5; PRMT1 FP inh: 35*; TLR4-MyD88 BLA: -2; PRMT1 inh conf: 36*

What do the screens show for `COc1ccc(N2C(=O)CC(Sc3ccccc3C(=O)O)C2=O)c([N+](=O)[O-])c1` (stereo not given)?
Exocytosis inh: 9; NOD2-RIPK2 inh: 6; ABHD5-PLIN5 inh: 15; TLR9-MyD88 inh: -4; PRMT1 FP inh: 100*; TLR4-MyD88 BLA: -1; PRMT1 inh conf: 55*

Results for COc1cccc(C(=O)/C=C2\Sc3ccccc3N2C)c1 ?
Exocytosis inh: 10; NOD2-RIPK2 inh: -8; ABHD5-PLIN5 inh: 3; TLR9-MyD88 inh: 5; PRMT1 FP inh: 1; TLR4-MyD88 BLA: -6

How did Cc1ccc(-n2c(SCC(=O)c3ccc4c(c3)OCO4)nc3ccccc3c2=O)cc1 do in these assays?
PRMT1 FP inh: -5

How did Cc1ccc(CC(=O)N(C)CC(=O)Nc2ccc(N3CCOCC3)cc2)cc1C do in these assays?
Exocytosis inh: -2; NOD2-RIPK2 inh: 0; ABHD5-PLIN5 inh: 9; TLR9-MyD88 inh: -3; PRMT1 FP inh: -3

How did Cc1ccc(-c2c[n+](Cc3ccc(Cl)cc3)c3n2CCC3)cc1 do in these assays?
Exocytosis inh: 1; NOD2-RIPK2 inh: -11; ABHD5-PLIN5 inh: 1; TLR9-MyD88 inh: 5; PRMT1 FP inh: 0

What do the screens show for `O=C(O)c1cccc2c1C(=O)c1ccc(N3CCCC3)cc1S2(=O)=O`?
Exocytosis inh: 18; NOD2-RIPK2 inh: 9; ABHD5-PLIN5 inh: 2; TLR9-MyD88 inh: 9; PRMT1 FP inh: 27*; PRMT1 inh conf: 30*

Results for Oc1ccc2ccccc2c1C=Nn1c(-c2n[nH]c3c2CCC3)n[nH]c1=S ?
PRMT1 FP inh: 32*; PRMT1 inh conf: 6

What do the screens show for `Cc1ccc(N2C(=O)CC(Sc3ccccc3C(=O)O)C2=O)cc1C` (stereo not given)?
Exocytosis inh: 5; NOD2-RIPK2 inh: 8; ABHD5-PLIN5 inh: 11; TLR9-MyD88 inh: 3; PRMT1 FP inh: 62*; TLR4-MyD88 BLA: -3; PRMT1 inh conf: 21

What do the screens show for `CCCCOCC1CN(CCCC)S(=O)(=O)c2c(Oc3ccc(SC)c(C)c3)cccc2O1` (stereo not given)?
PRMT1 FP inh: -2

How did O=C(CCN1C(=O)/C(=C/c2ccco2)SC1=S)Nc1ccc(O)cc1C(=O)O do in these assays?
Exocytosis inh: -1; NOD2-RIPK2 inh: -1; ABHD5-PLIN5 inh: 0; TLR9-MyD88 inh: 10; PRMT1 FP inh: 68*; PRMT1 inh conf: 38*

How did Cc1ccc(C(=O)O)cc1NS(=O)(=O)c1ccc2ccccc2c1 do in these assays?
Exocytosis inh: -8; NOD2-RIPK2 inh: -12; ABHD5-PLIN5 inh: 2; TLR9-MyD88 inh: 6; PRMT1 FP inh: -1

How did Cc1ccc(-c2cc(-c3nnc4sc(Cc5cccs5)nn34)[nH]n2)cc1 do in these assays?
PRMT1 FP inh: 5

Results for COC(=O)c1cn[nH]c1NC(=S)Nc1ccccc1C ?
Exocytosis inh: 5; NOD2-RIPK2 inh: 0; ABHD5-PLIN5 inh: 1; TLR9-MyD88 inh: 0; PRMT1 FP inh: 10; TLR4-MyD88 BLA: -6

What do the screens show for `COc1ccc(N2C(=O)c3[nH]nc(-c4ccccc4)c3C2c2ccc(Br)cc2)cc1` (stereo not given)?
PRMT1 FP inh: 0

How did COc1ccc2sc(C)[n+](C)c2c1 do in these assays?
Exocytosis inh: -4; NOD2-RIPK2 inh: 2; ABHD5-PLIN5 inh: -12; TLR9-MyD88 inh: 0; PRMT1 FP inh: 60*; TLR4-MyD88 BLA: -5; PRMT1 inh conf: 30*

How did Cc1ccc(/C=N/N2CCN(Cc3cccc4ccccc34)CC2)o1 do in these assays?
Exocytosis inh: 6; NOD2-RIPK2 inh: 3; ABHD5-PLIN5 inh: 17; TLR9-MyD88 inh: -6; PRMT1 FP inh: 26*; TLR4-MyD88 BLA: -2; PRMT1 inh conf: -1

Results for O=C1C(Cl)=C(N2CCOCC2)C(=O)N1c1ccccc1F ?
Exocytosis inh: 7; NOD2-RIPK2 inh: -1; ABHD5-PLIN5 inh: 10; TLR9-MyD88 inh: -11; PRMT1 FP inh: 40*; PRMT1 inh conf: 13

What do the screens show for `Cc1ccc(N=Cc2c(O)n(C)c(=O)n(C)c2=O)nc1`?
Exocytosis inh: 0; NOD2-RIPK2 inh: -1; ABHD5-PLIN5 inh: 20; TLR9-MyD88 inh: -3; PRMT1 FP inh: 29*; TLR4-MyD88 BLA: 0; PRMT1 inh conf: -5

How did COc1ccc(N2C(=O)CC(NCCNc3ccc([N+](=O)[O-])cn3)C2=O)cc1 (stereo not given) do in these assays?
Exocytosis inh: 0; NOD2-RIPK2 inh: 0; ABHD5-PLIN5 inh: 10; TLR9-MyD88 inh: -10; PRMT1 FP inh: 36*; TLR4-MyD88 BLA: -5; PRMT1 inh conf: 8

Results for CC(C)C[C@H]1COc2cc(Br)ccc2S(=O)(=O)N1Cc1cn(Cc2ccc(Cl)cc2)nn1 ?
PRMT1 FP inh: -1

Results for CC(C)C[C@H]1COc2cc(Br)ccc2S(=O)(=O)N1Cc1cccc(Cl)c1 ?
PRMT1 FP inh: -2

Results for C=CCc1c(C)[nH]c(=S)c(C#N)c1C ?
Exocytosis inh: -2; NOD2-RIPK2 inh: -10; ABHD5-PLIN5 inh: 9; TLR9-MyD88 inh: 0; PRMT1 FP inh: 32*; TLR4-MyD88 BLA: 4; PRMT1 inh conf: 53*

What do the screens show for `N#CCC1(O)C(=O)Nc2ccccc21` (stereo not given)?
PRMT1 FP inh: 2

Results for COCC#Cc1ccc2c(c1)O[C@H](CN(C)C(=O)c1ccccc1)[C@@H](C)CN([C@H](C)CO)S2(=O)=O ?
PRMT1 FP inh: 5

Results for N#CC1=C(N)Oc2ccc3ccc(O)cc3c2C1c1ccsc1 (stereo not given) ?
Exocytosis inh: -3; NOD2-RIPK2 inh: 0; ABHD5-PLIN5 inh: -10; TLR9-MyD88 inh: -2; PRMT1 FP inh: 83*; TLR4-MyD88 BLA: -2; PRMT1 inh conf: 16
